Measurements: PubChem BioAssay AID720650 (Broad Institute, 2013)
Unmarked numbers belong to inactive results. The source made the active and inactive calls. How the calls were made is not given here.

Assay: C difficile toxins, biochemical counterscreen, UDPG substrate absence, confirmatory dose response (AID 720650)
Details: series mostly up to 19.5 µM

Which AC50 does the source give for `CCN(CC)C(=O)C1CCN(S(=O)(=O)c2c(C)noc2/C=C/c2cccc(C)c2)CC1` here?
The AC50 was “inactive”.

For `CCOc1ccccc1/C=C/c1onc(C)c1S(=O)(=O)N1CCC(C(=O)N2CCCCCC2)CC1`, which AC50 is on record?
The AC50 was “inactive”.

For `CC(=O)Nc1ccc(S(=O)(=O)Nc2nc3ccccc3nc2-n2ccc(=NC(=O)c3ccc(F)cc3)cc2)cc1`, which AC50 is on record?
Its AC50 is “inactive”.

With `O=C(c1ccc2c(c1)N(Cc1ccccc1)C(=O)c1ccccc1S2)N1CCCC1` as the compound, how does the AC50 read?
The AC50 was 16.2 µM (active).

Which AC50 does the source give for `COc1cc2oc3ccc(C#Cc4ccccn4)cc3c(=O)c2cc1OC` here?
The AC50 was “inactive”.

With `NC(=O)c1ccc(NC(=O)CSc2nnc(C3CC3)n2C2CC2)cc1` as the compound, how does the AC50 read?
The AC50 was “inactive”.

With `Cc1cc(C(=O)NNc2ccc(C)c(C)c2)no1` as the compound, how does the AC50 read?
Its AC50 is 0.287 µM (active).

With `CCOc1ccc(S(=O)(=O)NCCC(=O)NCc2ccccn2)cc1` as the compound, how does the AC50 read?
Its AC50 is “inactive”.

With `CCOC(=O)N1CCC(c2cc(=O)n3[nH]c(-c4ccccc4)cc3n2)CC1` as the compound, how does the AC50 read?
The AC50 was “inactive”.

Which AC50 does the source give for `O=c1[nH]nc(-c2cc(-c3ccccc3)nc3ccccc23)o1` here?
Its AC50 is “inactive”.

With `Oc1ccc(-c2cn3ccccc3n2)cc1` as the compound, how does the AC50 read?
The AC50 was 4.42 µM (active).

For `O=C(Cc1coc2cc(O)ccc12)NNC(=O)c1cccs1`, which AC50 is on record?
Its AC50 is > 39 µM.

For `Fc1ccc(-c2nc3ccc(Br)cn3c2Cc2ccccc2)cc1`, which AC50 is on record?
The AC50 was “inactive”.

Which AC50 does the source give for `COCC(=O)N1CC[C@@H]2[C@H]1c1cc(-c3ccc(OC)cc3)ccc1N(C)[C@H]2CO` here?
The AC50 was 10.2 µM (active).

For `C/C(=N\NC(=O)CSc1nc2ccccc2c(=O)n1-c1ccccc1C)c1cccs1`, which AC50 is on record?
Its AC50 is “inactive”.

For `CCNC(=O)C[C@H]1CC[C@@H]2[C@H](COc3ccc(NC(C)=O)cc3C(=O)N2C)O1`, which AC50 is on record?
Its AC50 is “inactive”.

Which AC50 does the source give for `Cc1ccc(NNC(=O)c2ccno2)c(C)c1` here?
Its AC50 is 5.41 µM (active).

Which AC50 does the source give for `O=C(C[C@@H]1C[C@H]2c3cc(NC(=O)Nc4ccccc4)ccc3O[C@H]2[C@H](CO)O1)NCc1ccccc1` here?
Its AC50 is “inactive”.

With `Oc1ccc(CCc2ccccn2)cc1` as the compound, how does the AC50 read?
Its AC50 is 11.6 µM (active).

With `Nc1ccc(Sc2ccc(N)cc2)cc1` as the compound, how does the AC50 read?
The AC50 was 3.22 µM (active).

With `COc1cc(/C=C(\C#N)C(=O)Nc2ccc3c(c2)OCCO3)ccc1O` as the compound, how does the AC50 read?
Its AC50 is > 39 µM.

For `Cc1ccc2ccc[n+](Cc3ccccc3)c2c1`, which AC50 is on record?
The AC50 was “inactive”.

With `O=C(Nc1ccc2c(c1)OCCO2)c1cc2ccccc2o1` as the compound, how does the AC50 read?
Its AC50 is > 39 µM.

Which AC50 does the source give for `CC(=O)c1cccc(-c2ccnc3c2CC(C(=O)NCc2ccccc2)O3)c1` (stereo not drawn) here?
The AC50 was “inactive”.

Which AC50 does the source give for `Nc1ccc2nc(-c3cccs3)[nH]c2c1` here?
The AC50 was 11 µM (active).

With `O=C(CNS(=O)(=O)c1ccc([N+](=O)[O-])cc1)N/N=C\c1ccc(O)cc1` as the compound, how does the AC50 read?
The AC50 was 13.2 µM (active).

Which AC50 does the source give for `CC(=O)Oc1ccc(/C=N/NC(=O)CCSc2ccccc2)cc1` here?
The AC50 was “inactive”.

For `O=c1c([N+](=O)[O-])cccn1Cc1ccc(F)cc1Cl`, which AC50 is on record?
The AC50 was “inactive”.

Which AC50 does the source give for `CCCNC(=O)N1CC[C@@H]2[C@@H](CO)N(C)c3ccc(-c4ccccc4)cc3[C@@H]21` here?
Its AC50 is 3.93 µM (active).

With `CC1C(=O)C(C)C(c2ccc([N+](=O)[O-])cc2)NC1c1ccc([N+](=O)[O-])cc1` (stereo not drawn) as the compound, how does the AC50 read?
The AC50 was “inactive”.

Which AC50 does the source give for `CC(=O)Nc1ccc(NC(=O)Cc2ccc(S(=O)(=O)N3CCCCC3)cc2)cc1` here?
The AC50 was “inactive”.

With `O=C(C[C@@H]1CC[C@@H]2[C@H](COC[C@H](O)CN2C(=O)c2ccccn2)O1)NC1CCC1` as the compound, how does the AC50 read?
Its AC50 is “inactive”.

With `c1ccc(Cc2nnc3n2N=C(c2ccccc2)CS3)cc1` as the compound, how does the AC50 read?
The AC50 was “inactive”.

Which AC50 does the source give for `CN1C=CC(=CC=C2C=CC(=O)C=C2)C=C1` here?
The AC50 was 7.43 µM (active).

With `Cc1ccc(NNC(=O)C2CCC2)cc1C` as the compound, how does the AC50 read?
Its AC50 is 0.386 µM (active).

Which AC50 does the source give for `Oc1ccc(/C=N/Nc2ncnc3nc[nH]c23)cc1` here?
The AC50 was “inactive”.

Which AC50 does the source give for `Cc1ccc(C2=NS(=O)(=O)N(C)C(C(=O)NCc3ccc(F)cc3)=C2)cc1` here?
The AC50 was “inactive”.

For `NC1=NC[C@H](Cc2ccc(O)cc2)N1CCc1cc(C(F)(F)F)cc(C(F)(F)F)c1`, which AC50 is on record?
The AC50 was “inactive”.
